PAFAH1B3 FP inh: PAFAH1B3 enzyme inhibitors, primary screen, biochemical, fluorescence polarization, human; inhibition, % at 3.39 µM; recombinant PAFAH1B3, FP-rhodamine probe; 340,000 compounds, 0.28% hits;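 active = inhibition above the screen-wide average of all tested compounds plus 3 SD, cut at about 25% in these data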
PP5 primary: PP5 phosphatase inhibitors, primary screen, biochemical, fluorescence | Serine/threonine-protein phosphatase 5 (Homo sapiens), P53041 | purified PP5c, OMFP substrate fluorescence | inhibition, % at 6.7 µM | 320,000 compounds, 0.18% hits | AID 1987, 2009;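 active = inhibition above the campaign's mean inhibition across all tested compounds plus 3 SD, cut at about 9.5% in these data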
Target sequence (P53041 whole entry, looked up): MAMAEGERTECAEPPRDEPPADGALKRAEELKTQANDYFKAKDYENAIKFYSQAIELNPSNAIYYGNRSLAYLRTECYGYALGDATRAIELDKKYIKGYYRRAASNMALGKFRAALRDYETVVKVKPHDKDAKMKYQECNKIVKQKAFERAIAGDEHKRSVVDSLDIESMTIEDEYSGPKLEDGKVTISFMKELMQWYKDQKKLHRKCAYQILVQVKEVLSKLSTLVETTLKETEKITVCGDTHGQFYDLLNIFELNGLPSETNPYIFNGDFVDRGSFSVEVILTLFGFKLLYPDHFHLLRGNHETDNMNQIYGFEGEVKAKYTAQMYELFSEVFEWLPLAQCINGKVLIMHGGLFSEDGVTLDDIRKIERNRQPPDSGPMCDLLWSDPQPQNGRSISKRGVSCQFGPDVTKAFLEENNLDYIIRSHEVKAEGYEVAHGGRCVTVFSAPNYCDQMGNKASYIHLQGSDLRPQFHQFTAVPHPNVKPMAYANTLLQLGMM
CTSL1 counter: Fasciola hepatica cathepsin L1 inhibitors, primary screen, counter-screen for PFM18AAP inhibitor project, biochemical, QFRET, fluorogenic peptide substrate; recombinant F. hepatica cathepsin L1, Z-Leu-Arg-MCA fluorescence; inhibition, % at 5.96 µM; 300,000 compounds, 0.49% hits; AID 1906, 2009;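 active = inhibition above the mean of all tested compounds plus 3 SD, set per screening campaign, cut at about 17% in these data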
PAFAH1B2 FP inh: PAFAH1B2 enzyme inhibitors, primary screen, biochemical, fluorescence polarization, human; inhibition, % at 3.39 µM; 340,000 compounds, 1.2% hits; Platelet-activating factor acetylhydrolase IB subunit alpha2 (Homo sapiens), P68402; recombinant PAFAH1B2, FP-rhodamine activity probe;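 active = inhibition above the mean of all tested compounds plus 3 SD, cut at about 24% in these data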
PAFAH2 FP inh: PAFAH2 enzyme inhibitors, primary screen, biochemical, fluorescence polarization, human; recombinant PAFAH2, FP-rhodamine activity probe; inhibition, % at 3.39 µM; 340,000 compounds, 0.99% hits; AID 492956, 2010;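 active = inhibition above the mean over all tested compounds plus 3 SD, cut at about 30% in these data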;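 also: inhibitors block probe labeling of enzyme so polarization drops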
pPAFAH FP inh: pPAFAH enzyme inhibitors, primary screen, biochemical, fluorescence polarization, human; recombinant pPAFAH, FP-rhodamine probe fluorescence polarization; Platelet-activating factor acetylhydrolase (Homo sapiens), Q13093; inhibition, % at 3.39 µM; 330,000 compounds, 1.5% hits;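 active = inhibition above the mean inhibition across the screen plus 3 SD, cut at about 25% in these data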;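 also: inhibitors block binding of the rhodamine activity-based probe so polarization drops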
pPAFAH FP conf: pPAFAH (PLA2G7) enzyme inhibitors, confirmation, biochemical, fluorescence polarization, human; shares compounds with pPAFAH FP inh; 2,300 compounds, 72% hits; recombinant pPAFAH, FP-Rh probe fluorescence polarization; inhibition, % at 3.39 µM; AID 463230, 2010;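 active = mean inhibition of the triplicate above the hit cutoff set for the earlier primary screen, cut at about 25% in these data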
Of the large screens only hits and unclear results are named; the others gave an inactive call (follow-up assays come after a bar, where shown). The list is not random: actives were taken first. Their share in the collection is about 3%.

O=C(CCCSc1ccccc1)Nc1nc(-c2ccco2)c(-c2ccco2)s1	pPAFAH FP inh 56 | pPAFAH FP conf inactive
CCOC(=O)c1c(C)[nH]c(C(=O)OCc2ccccc2)c1C	none
O=C(c1cc(S(=O)(=O)N2CCOCC2)c(Cl)cc1Cl)N1CCCCC1CO (configuration not stated)	pPAFAH FP inh 47 | pPAFAH FP conf inactive
O=C(NNC(=S)Nc1ccc(C(=O)O)c(O)c1)c1ccncc1	none (no result: PP5 primary, CTSL1 counter, pPAFAH FP inh)
CC(NCC(=O)NC(=O)NC1CCCC1)c1ccc(Cl)cc1Cl (configuration not stated)	pPAFAH FP inh 58 | pPAFAH FP conf inactive
N#C/C(=N\Nc1cccc(C(F)(F)F)c1)C(=O)c1csc(-c2cccnc2)n1	pPAFAH FP inh 45 | pPAFAH FP conf 63
O=C(c1cc(O)c(O)c([N+](=O)[O-])c1)c1ccccc1F	PAFAH1B3 FP inh 29, PAFAH2 FP inh 68, pPAFAH FP inh 59 | pPAFAH FP conf 81
CC(C)(c1ccccc1)c1ccc(OCCCN2CCNCC2)cc1	pPAFAH FP inh 39 | pPAFAH FP conf 25
CC(Sc1nnc(C2CC2)n1C)C(=O)Nc1ccc(N2CCOCC2)cc1 (configuration not stated)	none (no result: PP5 primary, CTSL1 counter, pPAFAH FP inh)
Oc1cc2c(cc1O)[C@H]1c3ccc(O)c(O)c3OC[C@@]1(O)C2	none (no result: CTSL1 counter)
C=CCc1cccc(/C=N/NC(=O)CNc2ccccc2OC)c1O	none
O=C1CCN(Cc2ccccc2)C=C1c1ccc(Br)cc1	none (no result: PP5 primary, CTSL1 counter)
COc1ccc(/C=C/C(=O)OCC(=O)Nc2cc(S(=O)(=O)N(C)C)ccc2Cl)cc1	none
Cc1[nH]c2ccccc2c1/C=N/NC(=O)c1cccc(S(=O)(=O)Nc2cccc(C(F)(F)F)c2)c1	PAFAH1B3 FP inh 43, PAFAH1B2 FP inh 35, pPAFAH FP inh 40 | pPAFAH FP conf 40
O=C(/C=C/NCc1cccnc1)c1ccc(-c2ccccc2)cc1	none
O=C(OCC(=O)N1CCN(C(=O)c2ccco2)CC1)c1cc(S(=O)(=O)Nc2ccc(Cl)cc2)ccc1O	PAFAH1B2 FP inh 33, pPAFAH FP inh 62 | pPAFAH FP conf 68
Nc1nonc1-n1nnc(C(=O)N/N=C/c2ccccn2)c1CNc1ccccc1	none
O=C1C(=Cc2ccco2)CCCC1=Cc1ccco1	none (no result: PP5 primary, CTSL1 counter, pPAFAH FP inh)
COc1cc(CNc2ccc(O)cc2)cc(Br)c1OCc1ccccc1F	pPAFAH FP inh 39 | pPAFAH FP conf inactive
O=C(Cn1cc(S(=O)(=O)N2CCCC2)c(S(=O)(=O)N2CCCC2)c1)NCc1ccco1	none
O=C(CCS(=O)(=O)c1ccccc1)N1CCN(c2ccc(F)cc2)CC1	none
Cc1ccc(Cl)cc1NC(=O)c1cc2ccccc2cc1O	pPAFAH FP inh 35 | pPAFAH FP conf inactive
O=C(CC1Nc2cccc3cccc(c23)NC1=O)Nc1ccccc1 (configuration not stated)	PAFAH2 FP inh 58, pPAFAH FP inh 52 | pPAFAH FP conf inactive
Cc1ccccc1NC(=O)c1sc2nc3c(c(-c4ccco4)c2c1N)CCC3	pPAFAH FP inh 36 | pPAFAH FP conf inactive
CCc1noc(C)c1C(=O)OCC(=O)NC(=O)c1ccccc1	none
O=C(NC(=S)NNC(=O)c1cc2ccccc2cc1O)c1ccco1	pPAFAH FP inh 39 | pPAFAH FP conf 37
Cc1cc(S(=O)(=O)N2CCCC2)ccc1OCC(=O)Nc1ccc(C(N)=O)cc1	pPAFAH FP inh 50 (no result: CTSL1 counter) | pPAFAH FP conf inactive
Cc1cc(C(=O)CSc2nc(N)cc(=O)[nH]2)c(C)n1CCc1ccc(F)cc1	pPAFAH FP inh 61 | pPAFAH FP conf 62
CN(CC(=O)Nc1cccc(F)c1)C(=O)CSc1ccccc1F	none
O=C(Nc1ccc([N+](=O)[O-])cc1)c1ccccc1F	none
S=C(Nc1ccc(N2CCOCC2)cc1)Nc1ccc2nc(-c3ccco3)c(-c3ccco3)nc2c1	pPAFAH FP inh 43 | pPAFAH FP conf inactive
CCc1c(C)sc(NC(=O)CC#N)c1C#N	pPAFAH FP inh 35 | pPAFAH FP conf inactive
Cc1cccc(NC(=O)CN2CCN(C(=O)CN3C(=O)NC4(CC(C)CC(C)(C)C4)C3=O)CC2)c1C (configuration not stated)	none (no result: PP5 primary, CTSL1 counter, pPAFAH FP inh)
Cc1cc(C(=O)CSc2nc(N)cc(=O)[nH]2)c(C)n1-c1ccc(OC(F)F)cc1	pPAFAH FP inh 60 | pPAFAH FP conf 71
CSc1nc2c(cnn2-c2ccccc2)c(=O)n1N	none
O=C(NCC(=O)N1CCN(c2ccccc2O)CC1)C1CCCCC1	pPAFAH FP inh 37 | pPAFAH FP conf inactive
CC1CCc2[nH]c3ccc(C(=O)N(C)CC(=O)Nc4ccccc4Br)cc3c2C1 (configuration not stated)	none
CC(/C=C1\SC(=S)N(c2ccc(C(=O)O)cc2)C1=O)=C\c1ccccc1	pPAFAH FP inh 35 | pPAFAH FP conf 28
CC(C)=CCc1c2c(c(O)c3c(=O)c4c(oc13)-c1cc(O)c(O)cc1OC4C=C(C)C)C=CC(C)(C)O2 (configuration not stated)	pPAFAH FP inh 37 (no result: PAFAH1B3 FP inh, PAFAH1B2 FP inh, PAFAH2 FP inh) | pPAFAH FP conf 52
O=C(COC(=O)/C=C/c1ccc2c(c1)OCO2)Nc1ccc(S(=O)(=O)N2CCCC2)cc1	none
NS(=O)(=O)c1ccc(NC(=O)COC(=O)CCC2CCCC2)cc1	none
Oc1[nH]c2ccccc2c1N=Nc1ccccc1	none
NS(=O)(=O)c1ccc(N2CCCC2=O)c([N+](=O)[O-])c1	pPAFAH FP inh 44 | pPAFAH FP conf inactive
CC(O/N=C(\N)c1ccccc1)C(=O)Nc1cccc(C(F)(F)F)c1 (configuration not stated)	none (no result: PP5 primary, CTSL1 counter)
N#CC(C(=S)Nc1ccccc1)c1nc2ccccc2[nH]1 (configuration not stated)	none
CCOc1ccc(OCC)c(-c2c(=O)n(OCc3ccccc3Br)c3ccccc3[n+]2[O-])c1	none
Cc1ccc(C(=O)NCCCN2CCOCC2)c(C)c1	none

Screening results as filed in PubChem BioAssay.
